Molecules are shown by their SMILES. Values joined by “and” are separate entries in the source; they are usually repeats but may differ in a detail not shown here. Identical values can stand only once. Compounds without any hit were thinned out: in the full panel of roughly 79,000, 15% have a hit. Active and inactive are the calls of the source. Cut-off read from the data, not from the text of the source: active = growth inhibition above about 70%; inactive = the rest.

One assay in a line: NCI Yeast Anticancer Drug Screen. Data for the rad14 strain (AID 159).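 Note: 0% = growth of vehicle-treated control cultures.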 Particulars: S. cerevisiae rad14 strain growth inhibition; at 100.0 µM; hits give high values. In a few lines:
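DNA repair-defective yeast, compound-exposed; % growth inhibition derived by comparison with vehicle-treated controls.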
With `Cc1nc2ccccc2nc1NNc1ccccc1`, the growth inhibition is 38% (inactive).
As to `CN(C)[C@@H]1C(=O)C(C(N)=O)=C(O)[C@@]2(O)C(=O)C3=C(O)c4c(O)cccc4C[C@H]3C[C@@H]12`, the growth inhibition is 99% (active).
In the case of `COc1ccc(NC(=O)CC2SC(=Nc3ccccc3C)NC2=O)c([N+](=O)[O-])c1` (stereo not given), the growth inhibition is 97% (active).
Same read-out and setting: the result for `COc1cc(O)c2c(c1O)C(=O)c1cc(C)ncc1C2=O` reads 94% (active); that for `CSc1nnc(SC)nn1`, 98% (active); that for `COc1cc(/C=C2\CCC/C(=C\c3ccc(O)c(OC)c3)C2=O)ccc1O`, 5% (inactive).
As for `CN(C)CCNC(=O)c1cccc2cc([N+](=O)[O-])ccc12`, the growth inhibition is 93% (active).
Still for that read-out and setting: the result for `CCC(C)(C)c1ccc(Oc2cccc(C(=O)O)c2)cc1` reads 72% (active); that for `CCCCCCSc1ncnc2[nH]ncc12`, 5% (inactive); that for `CC(=O)Nc1ccc(/C=C/[N+](=O)[O-])cc1`, 99% (active).
The same measure, in the same setting: the result for `CCOC(=O)c1[nH]n(-c2ccccc2)c(=O)c1C=NC(=S)C(N)=S` reads 97% (active); that for `CCCC(O)C1CC(C(C)C)CCC1C` (stereo not given), 99% (active); that for `O=[n+]1c2ccccc2n([O-])c2cc(Br)ccc21`, 98% (active).
For `CN(C)CCNC(=O)c1cccc2c1Oc1c(cccc1[N+](=O)[O-])O2`, the growth inhibition was 40% (inactive).
In the case of `Nc1ncc(-c2ccc(Br)cc2)s1`, the growth inhibition is 97% (active).
For `Cc1cc2cc3cc(C)c(N)cc3nc2cc1N`, the growth inhibition is 92% (active).
Take `CC12C(=O)OC(=O)C(c3ccccc31)c1ccccc12`: the growth inhibition was 8% (inactive).
In the case of `c1ccc2c(OCC3CO3)cccc2c1` (stereo not given), the growth inhibition is 89% (active).
On the same count and under the same terms, the result for `CCOC(=N)c1ccc(O)c(OC)c1` reads -1% (inactive).
On the same count and under the same terms, with `Nc1cc(N)c(N=Nc2cccc3c(S(=O)(=O)O)cccc23)cc1N=Nc1cc([N+](=O)[O-])ccc1O` the figure was 47% (inactive); with `COC(=O)Oc1cc(Cl)c(Cl)cc1Cl`, 9% (inactive).
Still for that read-out and setting: with `O=C(O)C1CC(c2ccccc2)=NN1c1ccccc1` (stereo not given) the figure was 97% (active); with `COc1cc([C@@H]2c3cc4c(cc3[C@@H](Nc3ccc(NC(=O)c5cc([N+](=O)[O-])cn5C)cc3)[C@H]3COC(=O)[C@H]23)OCO4)cc(OC)c1O`, 59% (inactive).
For the compound `O=C(O)c1ccccc1/C=N/N=C1c2ccccc2-c2ccccc21`, the growth inhibition was 8% (inactive).
Regarding `O=C1CC(=O)c2ccccc21`, the growth inhibition is 56% (inactive).
Consider `Nc1ncnc2c1ncn2C1OC(CO)CC1O` (stereo not given), for which the growth inhibition is 94% (active).

The next assay is described as follows: NCI Yeast Anticancer Drug Screen. Data for the sgs1 mgt1 strain (AID 161).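 Note: 0% = growth of cultures given vehicle only.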 Particulars: S. cerevisiae sgs1 mgt1 strain, at 5.0 µM (retest, dose inferred, filed as 0.5), hits give high values. The essentials:
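Read-out: growth inhibition vs vehicle controls. Cells: mutant yeast strain deficient in DNA damage repair.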
As to `CS(=O)(=O)SCc1ccc([N+](=O)[O-])cc1`, the growth inhibition is -11% (inactive).
Same read-out and setting: the result for `Cc1csc(=S)n1OC(=O)NC1CCCCC1` reads 32% (inactive).
Still for that read-out and setting: with `CCOc1ccc(NC(=O)C2=C(C)NC(C)=C(C(=O)Nc3ccc(OCC)cc3)C2c2cccc([N+](=O)[O-])c2)cc1` the figure was -12% (inactive); with `CC(C)(C)N=C(NO)c1ccccc1`, 7% (inactive); with `CCCCC/C(=C(\C#N)C(=O)OCC)c1ccccc1`, -1% (inactive).
The same measure, in the same setting: with `O=C(NCCCl)Sc1ccc(Cl)cc1` the figure was -65% (inactive).
Take `O=C1Nc2ccc(Br)cc2C1=Nc1ccc2c(c1)OCO2`: the growth inhibition was -12% (inactive).
Still for that read-out and setting: with `CCC(C)OC(=O)Nc1ccc(C)c(NC(=O)OC(C)CC)c1` (stereo not given) the figure was 1% (inactive).
The same measure, in the same setting: the result for `O=C(O)c1cc2ccc(Cl)cc2c(O)c1C1=CCCCC1` reads 0% (inactive); that for `CN(C)Cc1cc(N=Nc2ccc(Cl)cc2)ccc1OC(=O)c1ccccc1`, 38% (inactive).
As for `CN1CCN(C(=O)/C=C/C(=O)c2ccccc2)CC1`, the growth inhibition was 6% (inactive).
On the same count and under the same terms, with `CCCC/C=C/C(C)(C(=O)OCC)C(=O)OCC` the figure was 0% (inactive); with `Cc1nc(-c2cc3cc([N+](=O)[O-])ccc3oc2=O)cs1`, 13% (inactive).
Turning to `Cc1nc2ccccc2nc1NNc1ccccc1`, the growth inhibition was 13% (inactive).
The same measure, in the same setting: with `CN(C)[C@@H]1C(=O)C(C(N)=O)=C(O)[C@@]2(O)C(=O)C3=C(O)c4c(O)cccc4C[C@H]3C[C@@H]12` the figure was 23% (inactive); with `COc1ccc(NC(=O)CC2SC(=Nc3ccccc3C)NC2=O)c([N+](=O)[O-])c1` (stereo not given), 2% (inactive); with `COc1cc(O)c2c(c1O)C(=O)c1cc(C)ncc1C2=O`, 9% (inactive).
Same read-out and setting: the result for `CSc1nnc(SC)nn1` reads -10% (inactive).
Regarding `COc1cc(/C=C2\CCC/C(=C\c3ccc(O)c(OC)c3)C2=O)ccc1O`, the growth inhibition was 8% (inactive).
Still for that read-out and setting: the result for `CN(C)CCNC(=O)c1cccc2cc([N+](=O)[O-])ccc12` reads -2% (inactive); that for `CCC(C)(C)c1ccc(Oc2cccc(C(=O)O)c2)cc1`, -1% (inactive); that for `CCCCCCSc1ncnc2[nH]ncc12`, -2% (inactive).
For the compound `CC(=O)Nc1ccc(/C=C/[N+](=O)[O-])cc1`, the growth inhibition was -43% (inactive).
Turning to `CCOC(=O)c1[nH]n(-c2ccccc2)c(=O)c1C=NC(=S)C(N)=S`, the growth inhibition was -4% (inactive).
Same read-out and setting: with `CCCC(O)C1CC(C(C)C)CCC1C` (stereo not given) the figure was -11% (inactive).
For the compound `O=[n+]1c2ccccc2n([O-])c2cc(Br)ccc21`, the growth inhibition was 66% (inactive).
Still for that read-out and setting: the result for `CN(C)CCNC(=O)c1cccc2c1Oc1c(cccc1[N+](=O)[O-])O2` reads 11% (inactive).
On the same count and under the same terms, with `Nc1ncc(-c2ccc(Br)cc2)s1` the figure was 18% (inactive); with `Cc1cc2cc3cc(C)c(N)cc3nc2cc1N`, 16% (inactive).
Still for that read-out and setting: the result for `CC12C(=O)OC(=O)C(c3ccccc31)c1ccccc12` reads 33% (inactive); that for `c1ccc2c(OCC3CO3)cccc2c1` (stereo not given), 50% (inactive).
Regarding `CCOC(=N)c1ccc(O)c(OC)c1`, the growth inhibition is 0% (inactive).
Consider `Nc1cc(N)c(N=Nc2cccc3c(S(=O)(=O)O)cccc23)cc1N=Nc1cc([N+](=O)[O-])ccc1O`, for which the growth inhibition is -10% (inactive).
Turning to `COC(=O)Oc1cc(Cl)c(Cl)cc1Cl`, the growth inhibition is 3% (inactive).
In the case of `O=C(O)C1CC(c2ccccc2)=NN1c1ccccc1` (stereo not given), the growth inhibition was -12% (inactive).
Still for that read-out and setting: with `COc1cc([C@@H]2c3cc4c(cc3[C@@H](Nc3ccc(NC(=O)c5cc([N+](=O)[O-])cn5C)cc3)[C@H]3COC(=O)[C@H]23)OCO4)cc(OC)c1O` the figure was 16% (inactive) and 54% (inactive); with `O=C(O)c1ccccc1/C=N/N=C1c2ccccc2-c2ccccc21`, -7% (inactive).
Take `O=C1CC(=O)c2ccccc21`: the growth inhibition was 3% (inactive).
`Nc1ncnc2c1ncn2C1OC(CO)CC1O` (stereo not given): the growth inhibition was -20% (inactive) and 14% (inactive).

The record behind these values is PubChem BioAssay (NCI).
